# Experimental data published in article PMC4336329 (PLoS ONE, 2015).
# The campaign covered roughly 310,000 compounds. About 14,000 (4.5%) showed an effect of 50% or more. Effects have a minus sign here. The list comes from a sample in which strong results are over-represented; it also holds similar structures and randomly drawn compounds.
# Target: human ether-à-go-go-related gene (hERG) potassium channel (human, UniProt Q12809)
# Experiment: primary screen, population patch clamp on CHO cells stably expressing hERG; higher = less effect of the substance
# 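Also: peak tail current of the secondary pulse compared with the same well before compound.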
# Chain of human ether-à-go-go-related gene (hERG) potassium channel (Q12809 whole entry, looked up): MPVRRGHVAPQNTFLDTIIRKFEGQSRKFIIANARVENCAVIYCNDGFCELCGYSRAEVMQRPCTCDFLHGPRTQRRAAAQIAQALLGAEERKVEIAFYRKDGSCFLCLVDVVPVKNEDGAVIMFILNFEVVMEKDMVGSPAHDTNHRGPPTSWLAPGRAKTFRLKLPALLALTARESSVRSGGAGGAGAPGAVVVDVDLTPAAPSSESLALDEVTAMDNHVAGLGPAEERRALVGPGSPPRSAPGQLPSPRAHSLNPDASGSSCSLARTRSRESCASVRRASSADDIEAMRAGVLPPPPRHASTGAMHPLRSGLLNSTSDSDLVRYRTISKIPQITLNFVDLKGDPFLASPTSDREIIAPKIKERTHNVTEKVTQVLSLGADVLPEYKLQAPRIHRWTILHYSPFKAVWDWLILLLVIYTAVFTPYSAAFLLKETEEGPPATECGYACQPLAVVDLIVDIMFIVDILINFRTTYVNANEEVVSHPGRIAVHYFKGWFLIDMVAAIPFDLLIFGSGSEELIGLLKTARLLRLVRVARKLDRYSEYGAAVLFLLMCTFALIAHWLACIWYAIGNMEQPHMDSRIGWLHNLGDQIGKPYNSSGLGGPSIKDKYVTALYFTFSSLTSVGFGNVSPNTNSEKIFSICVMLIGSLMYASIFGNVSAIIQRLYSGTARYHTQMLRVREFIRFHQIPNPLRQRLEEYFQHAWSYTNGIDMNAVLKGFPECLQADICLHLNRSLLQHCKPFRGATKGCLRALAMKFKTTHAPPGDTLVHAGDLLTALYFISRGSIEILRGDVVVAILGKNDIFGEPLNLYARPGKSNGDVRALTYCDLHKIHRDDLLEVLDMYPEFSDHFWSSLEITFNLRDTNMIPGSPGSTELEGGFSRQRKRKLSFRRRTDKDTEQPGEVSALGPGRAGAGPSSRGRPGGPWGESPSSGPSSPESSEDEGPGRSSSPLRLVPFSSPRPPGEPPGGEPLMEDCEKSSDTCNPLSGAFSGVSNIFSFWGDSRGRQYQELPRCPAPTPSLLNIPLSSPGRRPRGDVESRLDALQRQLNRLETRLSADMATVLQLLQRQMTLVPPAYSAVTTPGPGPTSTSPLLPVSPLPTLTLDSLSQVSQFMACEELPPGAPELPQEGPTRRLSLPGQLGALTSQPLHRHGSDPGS
row,Compound,"hERG current change (%, negative = inhibition) at 10uM"
1,CCOc1cc(C2NC(=O)NC2=O)ccc1O (stereo not shown),17.4%
2,Cc1c(Cl)cccc1NC(=S)N1CC2CC(C1)c1cccc(=O)n1C2 (stereo not shown),-4.67%
3,COc1ccc(C(CNC(=O)COc2cc(C)ccc2Cl)N2CCCCC2)cc1 (stereo not shown),1.57%
4,Cc1cccc(NC(=O)CSCC(=O)N2CCN(c3cccc(C(F)(F)F)c3)CC2)c1,-21.8%
5,COc1ccc(-c2cnc(NCc3cc4c(cc3[N+](=O)[O-])OCO4)n2C)cc1,-48.4%
6,COC(=O)C(NC(=O)c1ccco1)(Nc1nc(C2CC2)cs1)C(F)(F)F (stereo not shown),11.7%
7,O=C(N[C@H]1CCC(=O)N([C@H](CSc2ccccc2)Cc2ccccc2)CC1)OCc1ccccc1,-37.6%
8,COc1cc(C=O)ccc1OCCCOc1ccc([N+](=O)[O-])cc1,-10.8%
9,CN(CCNC(=O)c1cn(C)c2ccc(S(=O)(=O)N(C)C)cc2c1=O)CCc1ccccc1,-27.1%
10,COc1ccc(N2C(=O)C3C4C=CC(CC4)C3C2=O)c([N+](=O)[O-])c1 (stereo not shown),-5.27%
11,CCN(CC(=O)NCc1ccc(F)cc1)C(=O)/C=C/c1cccs1,-40.9%
12,S=C(c1ccc(-c2cccc(Cl)c2)o1)N1CCOCC1,2.46%
13,COC(=O)c1ccsc1NC(=O)CN1CCN(Cc2ccc3c(c2)OCO3)CC1,-78.4%
14,CN1CCc2c(sc3c2C(=O)NC(c2ccccn2)N3)C1 (stereo not shown),-1.35%
15,CCN(CC)CCN(C(=O)c1ccc2ccccc2c1)c1nc2cc3c(cc2s1)OCO3.Cl,-38.6%
16,Cn1cc(CN2CCC(C(=O)Nc3cccc(-c4cccc(F)c4)c3)CC2)cn1,-67.4%
17,CCN(CC)S(=O)(=O)c1cccc(NC(=O)COc2ccc(C#N)cc2OC)c1,-72.4%
18,CN(C)Cc1nc2ccccc2c(=O)n1Cc1nc(-c2cc3ccccc3o2)cs1,9.3%
19,Cn1c(=O)c2c(ncn2CC(COCc2ccccc2)OCc2ccccc2)n(C)c1=O (stereo not shown),-12.1%
20,COc1ccc(NS(=O)(=O)c2cccc(C(=O)NCC(c3ccc(OC)cc3)N3CCCC3)c2)cc1 (stereo not shown),-46.7%
21,O=C(NCCCN1CCCC1=O)c1cc(S(=O)(=O)N2CCOCC2)ccc1Cl,13.9%
22,Cl.OC(COCC1COc2ccccc2O1)CN1CCN(c2ccc(F)cc2)CC1 (stereo not shown),-79.3%
23,Nc1cc2c(cc1[N+](=O)[O-])OCCO2,5.64%

row,Compound,"hERG current change (%, negative = inhibition) at 10uM"
1,CN(Cc1ccccc1)Cc1c(O)ccc2ccccc12,7.65%
2,COc1ccc(C(=O)/C=C/Nc2ccccn2)cc1,2.01%
3,CN1CCC(OC(=O)c2cccc(F)c2)CC1.Cl,-0.186%
4,CCOC(=O)C(C)Sc1nc2c(c(=O)[nH]c(=O)n2C)n1Cc1ccc(Cl)cc1 (stereo not shown),-75%
5,CC(C)CN1CCN(Cc2ccc(C(F)(F)F)cc2)CC1CCO (stereo not shown),-56.6%
6,O=C(CCCCCN1C(=O)CCC1=O)Nc1ccc(Cl)c(C(F)(F)F)c1,-58.7%
7,COc1ccccc1NC(=O)CSc1nnc(-c2ccoc2C)n1CCc1ccccc1,-64.8%
8,Cc1ccc(S(=O)(=O)NCC(=O)N(CC(=O)NCc2ccco2)Cc2ccc(F)cc2)cc1,5.19%
9,O=C(CSc1nnc(-c2ccncc2)n1-c1ccccc1)Nc1ccc(C(=O)O)cc1,25.5%
10,CN1CCN(C(=O)C2CCCN(S(=O)(=O)c3ccc(F)cc3)C2)CC1 (stereo not shown),19.9%
11,COc1ccc(OCc2cc(C(=O)N3CCCCCC3)no2)c(Cl)c1,-11.7%
12,COc1ccc(CN(C(=O)c2ccco2)C2CCS(=O)(=O)C2)cc1 (stereo not shown),-1.27%
13,CN1C(N)=NC(=O)/C1=C\c1ccc(Br)cc1,8.35%
14,O=C(NCc1cccnc1)c1ccc(Cl)c(S(=O)(=O)N2CCCCCC2)c1,-36.2%
15,COc1cccc(CN2CC(C(=O)NCCCc3ccc(C)cc3)CCC2=O)c1 (stereo not shown),-28.4%
16,Cc1ccc(S(=O)(=O)N(C)c2ccc(C(=O)NCCc3ccccc3)cc2)cc1,-6.94%
17,CCOC(=O)N1CCN(c2nc(=S)n(-c3ccccc3)c(C)c2C(C)=O)CC1,-2.56%
18,O=C(O)CCC(=O)N1CCN(c2ccc(C(=O)c3ccc(F)cc3)cc2)CC1,0.927%
19,COc1cccc(C2C(C(=O)c3cc4ccccc4o3)=C(O)C(=O)N2c2cc(C)on2)c1 (stereo not shown),7.91%
20,Cc1ccc(-n2c(SCC(=O)N3c4ccccc4Sc4ccccc43)nnc2-c2ccncc2)cc1,-3.06%
21,Cc1ccc(S(=O)(=O)N2CCN(CC(=O)N/N=C/C=C/c3ccccc3)CC2)cc1,-73.8%
22,COc1ccc(CCNC(=O)C2CCN(Cc3nc(-c4ccccc4F)oc3C)CC2)cc1OC,-45.4%
23,COCCCNc1cc(C)nc2ccccc12.Cl,-40.3%
